Shown are actives, neighbours in structure and some others; about 2.4% of the full set was active somewhere.
C diff HTS: blocks growth of Clostridium difficile. Clostridium difficile clinical isolate growth, OD600, 24 h; hits give low values. AID 1259249. growth activity, negative = inhibition, % at 16 µg/mL (by protocol). 86,000 tested, 0.25% active;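 active = mean growth activity at or below -80% and every replicate also at or below -80%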
Pf Dd2 growth: inhibitors of Plasmodium falciparum Dd2 growth; P. falciparum Dd2 growth, SYBR Green, 72 h; hits give low values; activity change, % at 10 µM; 94,000 tested, 2.3% active; in the data active = activity change below about -80%
Numbers stand for hits; i = inactive; nt = no result given.

SMILES | C diff HTS | Pf Dd2 growth
COc1ccc(NC(=O)Nc2ccc3c(c2)C(=O)N([C@H](C)CO)C[C@@H](C)[C@H](CN(C)Cc2ccc4c(c2)OCO4)OCCCC[C@@H](C)O3)cc1 | i | -82.9
C[C@@H]1CN([C@@H](C)CO)C(=O)Cc2cc(NC(=O)CCCN(C)C)ccc2O[C@H]1CN(C)Cc1ccc(C(=O)Nc2ccccc2N)cc1 | i | i
C[C@@H]1CN([C@@H](C)CO)S(=O)(=O)c2ccc(C#Cc3ccccc3F)cc2O[C@@H]1CN(C)C(=O)c1ccc2c(c1)OCO2 | i | i
CC(C)NC(=O)N1C[C@@H]2[C@H](c3ccccc31)[C@@H](CO)N2C(=O)c1ccccc1F | i | i
Cc1ccc(S(=O)(=O)N(C)C[C@@H]2OCCCC[C@H](C)Oc3ccc(NC(=O)Nc4ccccc4)cc3C(=O)N([C@@H](C)CO)C[C@@H]2C)cc1 | i | -90
O=C1CN(S(=O)(=O)c2ccccc2)C[C@@H]2[C@H](c3ccc(C#CCc4ccccc4)cc3)[C@H](CO)N12 | i | i
COc1ccc2c3c([nH]c2c1)[C@H](CO)N(Cc1ccccc1F)CC31CN(C(=O)C2CCC2)C1 | i | -93
C[C@H]1CN([C@@H](C)CO)C(=O)c2cc(/C=C/c3ccccc3)cnc2O[C@@H]1CN(C)C(=O)C1CCCCC1 | i | -88
O=S(=O)(c1ccccc1)N1CC[C@@H]2[C@H]1c1cc(C#CC3CCCCC3)ccc1N[C@@H]2CO | i | i
CN(C)CCCNC(=O)C[C@H]1C=C[C@H](NC(=O)Cc2cccnc2)[C@H](CO)O1 | nt | i
C[C@@H]1CN([C@@H](C)CO)C(=O)c2cc(NC(=O)Nc3ccccc3)ccc2O[C@@H](C)CCCCO[C@@H]1CN(C)S(=O)(=O)c1ccccc1 | nt | i
C[C@@H]1CN([C@@H](C)CO)C(=O)c2cccc(NC(=O)Nc3ccccc3)c2O[C@@H]1CN(C)C(=O)Nc1ccc2c(c1)OCO2 | nt | -85
C[C@H]1CN([C@@H](C)CO)C(=O)c2cccc(NC(=O)CCCCCC(=O)Nc3ccccc3N)c2O[C@H]1CN(C)C(=O)Nc1ccc(F)cc1 | i | i
COc1ccc(NC(=O)N(C)C[C@@H]2Oc3cc(C#CCC(C)C)ccc3S(=O)(=O)N([C@@H](C)CO)C[C@H]2C)cc1 | i | i
COc1ccc2c3c([nH]c2c1)[C@H](CO)N(S(=O)(=O)c1cn(C)cn1)CC31CCN(Cc2ccccc2)CC1 | i | i
C[C@@H]1CN([C@H](C)CO)C(=O)c2cc(/C=C/c3ccccc3)cnc2O[C@@H]1CN(C)C(=O)C1CCCCC1 | i | i
C[C@H](CO)N1C[C@H](C)[C@H](CN(C)Cc2ccc(C(F)(F)F)cc2)OCc2ccccc2-c2c(n(C)c3ccccc23)C1=O | i | -83
C[C@@H]1CN([C@@H](C)CO)S(=O)(=O)c2ccc(-c3ccccc3)cc2O[C@H]1CN(C)S(=O)(=O)c1ccccc1F | i | -83.8
O=C(C1CCC1)N1CC[C@@H]2[C@H](CO)Nc3ccc(C#Cc4cccc(F)c4)cc3[C@@H]21 | i | i
COc1ccc(S(=O)(=O)Nc2ccc3c(c2)C(=O)N([C@H](C)CO)C[C@@H](C)[C@@H](CN(C)S(=O)(=O)c2ccc(C)cc2)OCCCC[C@H](C)O3)cc1 | nt | -81
C/C=C/c1ccc(C2[C@@H]3CN(S(=O)(=O)c4ccccc4)C[C@H]2N3)cc1 (some centres not stated) | i | i
CC(C)CC#Cc1ccc([C@@H]2[C@H](CO)N3CCCCN(C(=O)Nc4ccccc4)C[C@@H]23)cc1 | -98 | i
C[C@H]1CN([C@@H](C)CO)C(=O)c2cccc(NC(=O)Nc3ccc(C(F)(F)F)cc3)c2O[C@@H]1CN(C)Cc1ccc(C(F)(F)F)cc1 | i | i
C[C@H](CO)N1C[C@H](C)[C@@H](CN(C)Cc2ccc(Oc3ccccc3)cc2)OCc2ccccc2-c2c(n(C)c3ccccc23)C1=O | i | -91
C[C@@H]1CN([C@@H](C)CO)C(=O)c2cccc(NC(=O)C3CC3)c2O[C@@H]1CN(C)C(=O)Nc1ccc2c(c1)OCO2 | i | -83
SMILES | C diff HTS | Pf Dd2 growth
COc1ccc(-c2ccc([C@H]3[C@H](CO)N4C(=O)CN(C(=O)NC(C)C)C[C@@H]34)cc2)cc1 | i | i
CNC(=O)C[C@@H]1CC[C@@H]2[C@@H](COc3ccc(NC(=O)Nc4cccc(Cl)c4)cc3C(=O)N2C)O1 | i | i
CS(=O)(=O)Nc1ccc2c(c1)[C@H]1C[C@@H](CC(=O)NCc3ccc(Cl)cc3)O[C@@H](CO)[C@H]1O2 | i | i
O=C(c1ccccc1F)N1CC(=O)N2[C@@H](CO)[C@@H](c3ccc(-c4cccnc4)cc3)[C@@H]2C1 | i | i
CCNC(=O)[C@@H]1[C@@H](CO)[C@@H]2Cn3c(ccc(C4=CCCC4)c3=O)[C@H]1N2C(=O)CC | i | i
COC(=O)c1ccc(CN2CC(=O)N3[C@H](C2)[C@@H](c2ccc(-c4ccccc4F)cc2)[C@@H]3CO)cc1 | i | i
CCS(=O)(=O)N1CCC2(CC1)CN(Cc1ccc3c(c1)OCO3)[C@@H](CO)c1c2c2ccc(OC)cc2n1C | i | i
COc1ccc2c3c(n(C)c2c1)[C@H](CO)N(C(=O)Nc1ccc(F)cc1)CC31CN(S(=O)(=O)c2cccs2)C1 | nt | i
C[C@H](CO)N1C[C@H](C)[C@@H](CN(C)C(=O)C2CCCCC2)Oc2ncc(/C=C/c3ccccc3)cc2C1=O | i | -89
